Measurements: PubChem BioAssay
Active and inactive are the calls of the source.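 How the source made its calls, unless noted: active means normalized viability below 100% at a tested concentration; inactive means the rest.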

Legend:
[1] = ovarian cancer cell viability with rucaparib, profiling panel, oncology-focused library, rucaparib conditional (AID 1508598); details: patient-derived ovarian cancer cells, CellTiter-Glo viability, 144 h, hits give low values
[2] = target: NAD(+) hydrolase SARM1 (Homo sapiens) (UniProt Q6SZW1); test: SARM1 TIR NADase inhibitors, cell lysate, NAD-Glo luminescence (AID 1508614;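 active means compound whose remaining NAD level is above about 45 nM, limit read from the data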;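 further: higher remaining NAD means stronger inhibition of SARM1 NADase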); details: SAM-TIR HEK293T lysate NADase, at 1 µM, hits give high values
Sequence of NAD(+) hydrolase SARM1 (Homo sapiens) (Q6SZW1 whole entry, looked up): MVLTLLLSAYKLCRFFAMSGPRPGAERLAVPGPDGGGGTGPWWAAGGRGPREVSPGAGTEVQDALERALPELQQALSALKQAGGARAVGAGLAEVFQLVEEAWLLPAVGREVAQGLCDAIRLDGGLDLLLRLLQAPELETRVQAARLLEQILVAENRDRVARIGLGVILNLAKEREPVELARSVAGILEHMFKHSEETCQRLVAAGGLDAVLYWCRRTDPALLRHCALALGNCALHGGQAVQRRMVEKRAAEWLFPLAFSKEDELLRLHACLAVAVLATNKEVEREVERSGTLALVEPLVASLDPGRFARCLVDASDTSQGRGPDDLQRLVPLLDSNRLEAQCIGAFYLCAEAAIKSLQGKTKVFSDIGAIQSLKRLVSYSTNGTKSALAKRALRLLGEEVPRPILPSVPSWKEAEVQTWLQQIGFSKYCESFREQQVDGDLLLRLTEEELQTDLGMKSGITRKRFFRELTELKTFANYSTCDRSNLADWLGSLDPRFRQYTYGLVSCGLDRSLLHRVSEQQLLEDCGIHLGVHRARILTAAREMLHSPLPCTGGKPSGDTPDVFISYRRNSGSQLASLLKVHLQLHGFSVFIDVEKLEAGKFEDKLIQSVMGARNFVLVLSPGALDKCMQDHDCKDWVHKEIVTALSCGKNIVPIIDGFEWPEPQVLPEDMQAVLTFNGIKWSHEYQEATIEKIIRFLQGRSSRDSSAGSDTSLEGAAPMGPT

[3] = at 5 µM, OCI-P5x cells, with rucaparib 20 µM, 100% = cells with rucaparib alone
[4] = at 5 µM, OCI-P5x cells, without rucaparib
[5] = at 0.000305 µM, OCI-C5x cells, with rucaparib 10 µM, 100% = cells with rucaparib alone
[6] = at 0.000305 µM, OCI-C5x cells, without rucaparib
[7] = at 0.000305 µM, OCI-P5x cells, with rucaparib 20 µM, 100% = cells with rucaparib alone
[8] = at 0.000305 µM, OCI-P5x cells, without rucaparib
[9] = at 0.00122 µM, OCI-C5x cells, with rucaparib 10 µM, 100% = cells with rucaparib alone
[10] = at 0.00122 µM, OCI-C5x cells, without rucaparib
[11] = at 0.00122 µM, OCI-P5x cells, with rucaparib 20 µM, 100% = cells with rucaparib alone
[12] = at 0.00122 µM, OCI-P5x cells, without rucaparib
[13] = at 0.00488 µM, OCI-C5x cells, with rucaparib 10 µM, 100% = cells with rucaparib alone
[14] = at 0.00488 µM, OCI-C5x cells, without rucaparib
[15] = at 0.00488 µM, OCI-P5x cells, with rucaparib 20 µM, 100% = cells with rucaparib alone
[16] = at 0.00488 µM, OCI-P5x cells, without rucaparib
[17] = at 0.0195 µM, OCI-C5x cells, with rucaparib 10 µM, 100% = cells with rucaparib alone
[18] = at 0.0195 µM, OCI-C5x cells, without rucaparib
[19] = at 0.0195 µM, OCI-P5x cells, with rucaparib 20 µM, 100% = cells with rucaparib alone
[20] = at 0.0195 µM, OCI-P5x cells, without rucaparib
[21] = at 0.0781 µM, OCI-C5x cells, with rucaparib 10 µM, 100% = cells with rucaparib alone
[22] = at 0.0781 µM, OCI-C5x cells, without rucaparib
[23] = at 0.0781 µM, OCI-P5x cells, with rucaparib 20 µM, 100% = cells with rucaparib alone
[24] = at 0.0781 µM, OCI-P5x cells, without rucaparib
[25] = at 0.313 µM, OCI-C5x cells, with rucaparib 10 µM, 100% = cells with rucaparib alone
[26] = at 0.313 µM, OCI-C5x cells, without rucaparib
[27] = at 0.313 µM, OCI-P5x cells, with rucaparib 20 µM, 100% = cells with rucaparib alone
[28] = at 0.313 µM, OCI-P5x cells, without rucaparib
[29] = at 1.25 µM, OCI-C5x cells, with rucaparib 10 µM, 100% = cells with rucaparib alone
[30] = at 1.25 µM, OCI-C5x cells, without rucaparib
[31] = at 1.25 µM, OCI-P5x cells, with rucaparib 20 µM, 100% = cells with rucaparib alone
[32] = at 1.25 µM, OCI-P5x cells, without rucaparib
[33] = at 5 µM, OCI-C5x cells, with rucaparib 10 µM, 100% = cells with rucaparib alone
[34] = at 5 µM, OCI-C5x cells, without rucaparib

C[C@]12CC[C@H]3c4ccc(O)cc4CC[C@H]3[C@@H]1CC[C@H]2O
inactive: viability [1, 3] 107% | viability [1, 4] 110%

COc1cccc2c1C(=O)c1c(O)c3c(c(O)c1C2=O)C[C@@](O)(C(C)=O)C[C@H]3O[C@H]1C[C@H](N)[C@H](O)[C@H](C)O1
inactive: viability [1, 5] 118% | viability [1, 6] 110% | viability [1, 7] 110% | viability [1, 8] 105% | viability [1, 9] 123% | viability [1, 10] 101% | viability [1, 12] 101% | viability [1, 13] 125% | viability [1, 14] 152% | viability [1, 17] 198% | viability [1, 18] 201% | viability [1, 21] 180% | viability [1, 22] 105% | viability [1, 25] 101%
active: viability [1, 11] 99.8% | viability [1, 15] 99.2% | viability [1, 16] 94.6% | viability [1, 19] 84.2% | viability [1, 20] 43% | viability [1, 23] 74.4% | viability [1, 24] 26.5% | viability [1, 26] 5.28% | viability [1, 27] 25.9% | viability [1, 28] 10.5% | viability [1, 29] 2.76% | viability [1, 30] 1.21% | viability [1, 31] 15.7% | viability [1, 32] 5.33% | viability [1, 33] 2.96% | viability [1, 34] 1.85% | viability [1, 3] 4.23% | viability [1, 4] 3.15%

COc1ccc(C2=N[C@@H](c3ccc(Cl)cc3)[C@H](c3ccc(Cl)cc3)N2C(=O)N2CCNC(=O)C2)c(OC(C)C)c1
inactive: viability [1, 5] 118% | viability [1, 6] 104% | viability [1, 9] 117% | viability [1, 10] 104% | viability [1, 13] 122% | viability [1, 14] 106% | viability [1, 17] 106% | viability [1, 18] 100% | viability [1, 21] 113% | viability [1, 23] 100% | viability [1, 26] 101% | viability [1, 27] 104% | viability [1, 30] 100% | viability [1, 32] 101%
active: viability [1, 7] 90.9% | viability [1, 8] 90.5% | viability [1, 11] 94.2% | viability [1, 12] 89.4% | viability [1, 15] 97.7% | viability [1, 16] 95.5% | viability [1, 19] 96.2% | viability [1, 20] 95.8% | viability [1, 22] 99.5% | viability [1, 24] 96.7% | viability [1, 25] 97.4% | viability [1, 28] 99.4% | viability [1, 29] 93.7% | viability [1, 31] 97.7% | viability [1, 33] 84.5% | viability [1, 34] 95.4% | viability [1, 3] 89.7% | viability [1, 4] 91.3%

C=CCNC1=C2C[C@@H](C)C[C@H](OC)[C@H](O)[C@@H](C)/C=C(\C)[C@H](OC(N)=O)[C@@H](OC)/C=C\C=C(\C)C(=O)NC(=CC1=O)C2=O
active: viability [1, 23] 41.9% | viability [1, 24] 35.9% | viability [1, 26] 56.1% | viability [1, 27] 12.5% | viability [1, 28] 8.71% | viability [1, 29] 28.6% | viability [1, 30] 27.2% | viability [1, 31] 5.52% | viability [1, 32] 5.3% | viability [1, 33] 8.53% | viability [1, 34] 8.44% | viability [1, 3] 2.79% | viability [1, 4] 1.94%
inactive: viability [1, 5] 110% | viability [1, 6] 101% | viability [1, 7] 119% | viability [1, 8] 124% | viability [1, 9] 113% | viability [1, 10] 108% | viability [1, 11] 126% | viability [1, 12] 121% | viability [1, 13] 110% | viability [1, 14] 117% | viability [1, 15] 122% | viability [1, 16] 126% | viability [1, 17] 120% | viability [1, 18] 116% | viability [1, 19] 119% | viability [1, 20] 115% | viability [1, 21] 133% | viability [1, 22] 112% | viability [1, 25] 104%

CC(=O)O[C@]12CO[C@@H]1C[C@H](O)[C@]1(C)C(=O)[C@H](O)C3=C(C)[C@H](OC(=O)[C@H](O)[C@@H](NC(=O)OC(C)(C)C)c4ccccc4)C[C@](O)([C@H](OC(=O)c4ccccc4)C21)C3(C)C (stereo partly drawn)
active: viability [1, 9] 86.4% | viability [1, 10] 76% | viability [1, 11] 93% | viability [1, 12] 33.3% | viability [1, 13] 37.6% | viability [1, 14] 32.6% | viability [1, 15] 70.1% | viability [1, 16] 19.5% | viability [1, 17] 41.9% | viability [1, 18] 35.3% | viability [1, 19] 56.6% | viability [1, 20] 16.8% | viability [1, 21] 38.2% | viability [1, 22] 33.7% | viability [1, 23] 61.2% | viability [1, 24] 19.8% | viability [1, 25] 41.5% | viability [1, 26] 37.8% | viability [1, 27] 55.6% | viability [1, 28] 18.6% | viability [1, 29] 47.4% | viability [1, 30] 41.3% | viability [1, 31] 55.9% | viability [1, 32] 20.7% | viability [1, 33] 37.7% | viability [1, 34] 56.7% | viability [1, 3] 34.2% | viability [1, 4] 16.1%
inactive: viability [1, 5] 118% | viability [1, 6] 115% | viability [1, 7] 120% | viability [1, 8] 106%

CC1(C)C2CCC1(CS(=O)(=O)O)C(=O)C2=Cc1ccc(C=C2C(=O)C3(CS(=O)(=O)O)CCC2C3(C)C)cc1
inactive: remaining NAD [2] 10 nM

CC(=O)O[C@H]1C(=O)[C@@]2(C)C([C@H](OC(=O)c3ccccc3)[C@]3(O)C[C@H](OC(=O)[C@H](O)[C@@H](NC(=O)c4ccccc4)c4ccccc4)C(C)=C1C3(C)C)[C@]1(OC(C)=O)CO[C@@H]1C[C@H]2O (stereo partly drawn)
active: viability [1, 13] 75.3% | viability [1, 14] 71.2% | viability [1, 15] 97.9% | viability [1, 16] 39.8% | viability [1, 17] 37% | viability [1, 18] 35.9% | viability [1, 19] 63.2% | viability [1, 20] 16.9% | viability [1, 21] 34.2% | viability [1, 22] 30.2% | viability [1, 23] 64.9% | viability [1, 24] 17.4% | viability [1, 25] 36.2% | viability [1, 26] 29.8% | viability [1, 27] 57.9% | viability [1, 28] 18.2% | viability [1, 29] 30% | viability [1, 30] 32.8% | viability [1, 31] 56.9% | viability [1, 32] 18.7% | viability [1, 33] 24.5% | viability [1, 34] 24.4% | viability [1, 3] 34.2% | viability [1, 4] 17%
inactive: viability [1, 5] 112% | viability [1, 6] 129% | viability [1, 7] 125% | viability [1, 8] 125% | viability [1, 9] 114% | viability [1, 10] 121% | viability [1, 11] 119% | viability [1, 12] 123%
